# Measles CPE: protection of cells from measles virus | AID 841 | protection (pct of control), % at 4 µM | Measles virus-infected cells, CPE protection, absorbance | actives 1.5% (n = 140,000); in the data active = protection mostly above about 24%, no sharp cut-off; inactive = mostly below about 26%
# CYP2C19 inhib: inhibitors of human CYP2C19 | AID 778 | inhibition, % at 5 µM | P33261 | actives 21% (n = 96,000) | CYP2C19 Supersomes, luciferin-H EGE luminescence, 30 min;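 active = CYP2C19 inhibition above a set limit at 5 µM in the primary screen, cut at about 50% in these data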;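 also: plate controls were negative control wells for no effect and 2.5 mM tranylcypromine positive control for full effect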
# CYP2C19 activ: activators of human cytochrome P450 2C19 | P33261 | recombinant CYP2C19, luciferin-H EGE luminescence; active compounds read high; 0 = fully inhibited enzyme, 1 = untreated enzyme | activation factor at 5 µM | 96,000 tested, under 10 active;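 active = activation factor of at least 2 at 5 µM in the primary screen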;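 also: 0 = wells with 2.5 mM tranylcypromine and 1 = vehicle-only wells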
# CYP2C9 inhib: inhibitors of human CYP2C9. P11712. CYP2C9 Supersomes, luciferin-H conversion, luminescence. inhibition, % at 5 µM. actives 20% (n = 96,000). AID 777;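 active = blocking of liver enzyme CYP2C9 beyond about 50% at 5 µM, limit read from the data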
# CYP2C9 act: CYP2C9 (human) activation. recombinant CYP2C9, luciferin-H conversion, luminescence; active compounds read high; factor 1 = untreated enzyme, 0 = blocked. AID 1024. activation factor at 5 µM. actives 1.4% (n = 96,000);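 active = activation factor of 2 or more for CYP2C9 at a 5 µM dose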;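 also: 0 = sulfaphenazole-blocked wells and 1 = vehicle-only wells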
# Active calls of the source: *; / = not tested or not shown. Sampled rows, rich in hits. Any-hit rate of the full collection: about 22%.
SMILES,Measles CPE,CYP2C19 inhib,CYP2C19 activ,CYP2C9 inhib,CYP2C9 act
CC1CCCN(C(=O)CSc2nnc(-c3c[nH]c4ccccc34)o2)C1 (configuration not stated),16,71*,0.3,-31,1.3
CC(C)C(=O)Nc1ccc(NC(=O)c2ccco2)cn1,55*,10,0.9,38,0.6
CCC(C)C(=O)NCCc1ccc(S(N)(=O)=O)cc1 (configuration not stated),4,/,/,/,/
COc1ccc(C(=O)OC2CCN(C)CC2)cc1,8,/,/,/,/
O=C(OCc1cc(=O)n2cc(Br)ccc2n1)C1COc2ccccc2O1 (configuration not stated),3,-4,1,10,0.9
CCN(CC)C(=O)CSc1nnc(CCN)o1,23,48,0.5,53*,0.5
Cc1cn2c(nc(=O)c3cccnc32)s1,11,/,/,/,/
CC(C)NC(=O)CSCc1ccccc1Cl,5,66*,0.3,17,0.8
CCCC(=O)OC1CC(C)N(C(=O)c2ccccc2)c2ccc(C)cc21 (configuration not stated),21,/,/,/,/
CCCC(=O)Nc1ccc(NC(=O)c2cccs2)cn1,3,-7,1.1,10,0.9
O=C(CNC(=O)C1CCCCC1)Nc1cc(Cl)cc(Cl)c1,3,61*,0.4,25,0.8
Cc1[nH]c2ccccc2c1CCC(N)=O,31,53*,0.5,-211,3.1*
COCc1cc(C)nc2sc(C(=O)N3CCCCC3)c(N)c12,5,12,0.9,20,0.8
Cc1cc(NC(=O)c2oc3ccccc3c2C)ccc1-n1cnnn1,2,43,0.6,77*,0.2
Cc1nn(CC(=O)Nc2ccccn2)c(C)c1[N+](=O)[O-],6,9,0.9,-4,1
N#CC1=C2SCN(Cc3ccco3)CN2C(=O)CC1c1c(F)cccc1Cl (configuration not stated),5,3,1,23,0.8
COc1ccc(CNC(=O)/C=C/c2cc([N+](=O)[O-])ccc2OC(F)F)cc1OC,12,29,0.7,-108,2.1*
Cc1ccccc1NC(=S)NCCC(c1ccccc1)c1ccccc1,6,63*,0.4,64*,0.4
C=CCNC(=S)Nc1ccc(Br)cc1F,17,/,/,/,/
Cc1ccc(S(=O)(=O)N2CCCCC2C(=O)N2CCN(Cc3ccccc3)CC2)cc1 (configuration not stated),9,85*,0.2,-195,2.9*
CCOC(=O)C1CCCN(C(=O)C2c3ccccc3Oc3ccccc32)C1 (configuration not stated),1,97*,0,64*,0.4
C=CCNC(=O)c1onc(CSc2ccc(C)c(C)c2)c1C(=O)O,14,94*,0.1,88*,0.1
COc1ccc(NC(=O)N(Cc2cc3cc(OC)ccc3[nH]c2=O)CC2CCCO2)cc1 (configuration not stated),4,-4,1,23,0.8
CCc1cccc2c(C(=O)COC(=O)c3ccc(O)cc3)c[nH]c12,13,/,/,/,/
Cc1ccc(S(=O)(=O)NNc2ccccc2)cc1,8,20,0.8,-16,1.2
SMILES,Measles CPE,CYP2C19 inhib,CYP2C19 activ,CYP2C9 inhib,CYP2C9 act
COc1ccc(N2CCN(c3c(S(=O)(=O)c4ccccc4)cnc4ccc(OC)cc34)CC2)cc1,23*,/,/,/,/
Cc1ccc(S(=O)(=O)NCCNC(=O)N2CCOCC2)cc1,3,-2,1,-42,1.4
COc1ccc(S(=O)(=O)N2CCOC2CNC(=O)C(=O)NCCc2ccc(OC)c(OC)c2)cc1C (configuration not stated),4,/,/,/,/
CCOC(=O)c1c2ccc(OCC(=O)N/N=C/c3ccc(C)cc3)cc2n2ccccc12,4,36,0.6,65*,0.3
COc1ccc(/C=N/NC(=S)Nc2ccccc2)cc1COc1ccccc1F,7,/,/,/,/
CC(C)c1ccc(C2C(C#N)=C(N)N3C(=C2C#N)Sc2ccccc23)cc1 (configuration not stated),8,67*,0.3,21,0.8
O=C(O)CSc1nnc(-c2ccncc2)n1-c1ccc(Cl)cc1,20,9,0.9,51*,0.5
COc1ccc2cc(CN(C(=O)Nc3ccccc3OC)C3CCCC3)c(=O)[nH]c2c1,16,23,0.8,51*,0.5
CSc1ccc(NC(=O)CC(C)=O)cc1,29,-1,1,-14,1.1
Cc1ccc2[nH]c(=O)c(CN(Cc3ccco3)C(=O)c3cccs3)cc2c1,2,/,/,/,/
CC12/C(=N/O)C3C4CC5C3/C(=N/O)C1C5C42 (configuration not stated),8,9,0.9,8,0.9
CCCC(CCC)=NNC(=O)CN(Cc1ccccc1)S(=O)(=O)c1ccccc1,33,/,/,/,/
